Results from PubChem BioAssay.
The source made the active and inactive calls.

Assays:
Albumin (Bos taurus) = Albumin (Bos taurus) (UniProt P02769); assay: bovine serum albumin binders on microarray, profiling panel, artefact control for SMM control protein annotation, biochemical, small-molecule microarray, Alexa647 label, 635/667 nm fluorescence (AID 1118); details: BSA-A647 binding, fluorescence 635 nm, higher = more signal;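 further: score merges 667 nm emission intensity and signal-to-noise per printed compound spot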
Sequence of Albumin (Bos taurus) (P02769 whole entry, looked up): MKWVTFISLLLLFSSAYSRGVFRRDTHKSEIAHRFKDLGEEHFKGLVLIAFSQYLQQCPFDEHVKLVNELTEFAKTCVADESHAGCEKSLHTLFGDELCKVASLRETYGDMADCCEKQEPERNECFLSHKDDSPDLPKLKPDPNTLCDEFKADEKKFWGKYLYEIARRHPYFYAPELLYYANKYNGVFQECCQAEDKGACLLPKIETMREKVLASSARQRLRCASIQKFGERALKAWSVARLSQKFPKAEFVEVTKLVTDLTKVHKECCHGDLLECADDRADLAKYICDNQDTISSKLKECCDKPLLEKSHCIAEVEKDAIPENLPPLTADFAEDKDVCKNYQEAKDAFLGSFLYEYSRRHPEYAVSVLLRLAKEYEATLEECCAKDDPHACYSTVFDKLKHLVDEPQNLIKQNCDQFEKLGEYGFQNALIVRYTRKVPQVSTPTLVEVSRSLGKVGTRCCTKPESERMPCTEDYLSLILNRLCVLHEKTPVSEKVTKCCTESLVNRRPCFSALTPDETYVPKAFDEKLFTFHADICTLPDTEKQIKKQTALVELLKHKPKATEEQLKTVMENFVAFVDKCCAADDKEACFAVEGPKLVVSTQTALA

[1] = small-molecule microarray binders of probe aXIP, primary screen, biochemical, NeuroSMM set, 635/667 nm fluorescence (AID 1119); details: higher = more signal, called active from +8 up or from −8 down;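 further: probe is the protein aXip251-270 applied at 1 µg/mL to compound-printed slides; binding of probe to printed compounds measured as 667 nm fluorescence plus signal to noise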
[2] = small-molecule binders of probe aNOTCH3, primary screen, biochemical, small-molecule microarray, 635/667 nm fluorescence (AID 1120); details: higher = more signal;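 further: probe is a biotin-tagged antibody raised against NOTCH3 rather than NOTCH3 protein; score merges spot fluorescence near 667 nm with spot signal to noise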
[3] = small-molecule binders of probe aNOTCH2, primary screen, biochemical, small-molecule microarray, 635/667 nm fluorescence (AID 1121); details: higher = more signal;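 further: score merges feature fluorescence read at 667 nm with its signal to noise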
[4] = molecular target: Carbonic anhydrase 2 (Homo sapiens) (UniProt P00918); assay: CAII small-molecule binders, profiling panel, biochemical, small-molecule microarray, Alexa647-labelled CAII (AID 1122); details: CAII-A647 binding fluorescence, higher = more signal
[5] = COS7 lysate on small-molecule microarray, probe aHis, 635 nm (AID 1123); details: COS7 cell lysate, fluorescence, higher = more signal;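 further: z-score combines 667nm fluorescence intensity with signal-to-noise per printed compound spot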
[6] = compound binding in COS7 lysate, probe aLAP1, primary screen, cell lysate, small-molecule microarray (AID 1124); details: probe aLAP1, fluorescence, higher = more signal;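 further: lysate comes from COS7 cells expressing LAP1 and is applied at 0.3 µg/mL; score merges spot fluorescence near 667 nm with signal-to-noise over triplicate slides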
Sam68 (KHDRBS1) = assay: Sam68 small-molecule binders, primary screen, biochemical, small-molecule microarray, 635 nm fluorescence (AID 1125); details: small-molecule microarray binding, higher = more signal;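 further: score merges 667 nm channel intensity with signal to noise over triplicate slides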
[7] = test system: Chordin-like protein 2 (CHRDL2); assay: CHRDL2 small-molecule binders, primary screen, biochemical, small-molecule microarray, 635 nm fluorescence (AID 1126); details: small-molecule microarray binding, fluorescence 635 nm; higher = more signal;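 further: printed compound slides probed with Chrdl2 protein at 4 µg/mL for 1 h at 4 C; score merges 667 nm emission intensity with signal to noise over three replicate slides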
[8] = molecular target: Concanavalin-A (Canavalia ensiformis) (UniProt P02866); assay: ConA small-molecule binders, primary screen, artefact control for SMM control protein annotation, biochemical, small-molecule microarray, Alexa647 label, 635 nm (AID 1127); details: ConA-A647 binding fluorescence, higher = more signal;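 further: z combines 667 nm emission intensity with signal-to-noise across three replicate slides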
Sequence of Concanavalin-A (Canavalia ensiformis) (P02866 whole entry, looked up): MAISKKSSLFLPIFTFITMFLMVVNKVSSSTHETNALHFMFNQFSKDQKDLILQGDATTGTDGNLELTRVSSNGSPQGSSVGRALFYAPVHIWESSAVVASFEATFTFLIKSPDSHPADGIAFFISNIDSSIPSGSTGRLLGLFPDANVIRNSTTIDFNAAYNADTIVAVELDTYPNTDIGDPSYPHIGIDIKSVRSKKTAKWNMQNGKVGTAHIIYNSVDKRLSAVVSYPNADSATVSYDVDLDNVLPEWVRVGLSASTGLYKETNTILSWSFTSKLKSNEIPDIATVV

[9] = anti-His antibody binders, primary screen, artefact control for SMM control protein annotation, biochemical, small-molecule microarray, 635 nm fluorescence (AID 1128); details: anti-His Alexa647 antibody binding, higher = more signal;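 further: score merges feature fluorescence with signal-to-noise for each printed compound spot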
[10] = test system: Human papillomavirus type 1a E7 protein (residues 1-88); assay: HPV1a E7 small-molecule binders, primary screen, biochemical, small-molecule microarray, residues 1-88, 635 nm (AID 1129); details: small-molecule microarray binding, fluorescence 635 nm; higher = more signal
[11] = molecular target: Focal adhesion kinase 1 (Homo sapiens) (UniProt Q05397); assay: small-molecule microarray binders of FAK, primary screen, biochemical, 635/667 nm fluorescence, BSA, DTT (AID 1130); details: PTK2 binding, 635 nm fluorescence, higher = more signal;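 further: composite of spot emission at 667 nm and signal to noise over triplicate slides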
Sequence of Focal adhesion kinase 1 (Homo sapiens) (Q05397 whole entry, looked up): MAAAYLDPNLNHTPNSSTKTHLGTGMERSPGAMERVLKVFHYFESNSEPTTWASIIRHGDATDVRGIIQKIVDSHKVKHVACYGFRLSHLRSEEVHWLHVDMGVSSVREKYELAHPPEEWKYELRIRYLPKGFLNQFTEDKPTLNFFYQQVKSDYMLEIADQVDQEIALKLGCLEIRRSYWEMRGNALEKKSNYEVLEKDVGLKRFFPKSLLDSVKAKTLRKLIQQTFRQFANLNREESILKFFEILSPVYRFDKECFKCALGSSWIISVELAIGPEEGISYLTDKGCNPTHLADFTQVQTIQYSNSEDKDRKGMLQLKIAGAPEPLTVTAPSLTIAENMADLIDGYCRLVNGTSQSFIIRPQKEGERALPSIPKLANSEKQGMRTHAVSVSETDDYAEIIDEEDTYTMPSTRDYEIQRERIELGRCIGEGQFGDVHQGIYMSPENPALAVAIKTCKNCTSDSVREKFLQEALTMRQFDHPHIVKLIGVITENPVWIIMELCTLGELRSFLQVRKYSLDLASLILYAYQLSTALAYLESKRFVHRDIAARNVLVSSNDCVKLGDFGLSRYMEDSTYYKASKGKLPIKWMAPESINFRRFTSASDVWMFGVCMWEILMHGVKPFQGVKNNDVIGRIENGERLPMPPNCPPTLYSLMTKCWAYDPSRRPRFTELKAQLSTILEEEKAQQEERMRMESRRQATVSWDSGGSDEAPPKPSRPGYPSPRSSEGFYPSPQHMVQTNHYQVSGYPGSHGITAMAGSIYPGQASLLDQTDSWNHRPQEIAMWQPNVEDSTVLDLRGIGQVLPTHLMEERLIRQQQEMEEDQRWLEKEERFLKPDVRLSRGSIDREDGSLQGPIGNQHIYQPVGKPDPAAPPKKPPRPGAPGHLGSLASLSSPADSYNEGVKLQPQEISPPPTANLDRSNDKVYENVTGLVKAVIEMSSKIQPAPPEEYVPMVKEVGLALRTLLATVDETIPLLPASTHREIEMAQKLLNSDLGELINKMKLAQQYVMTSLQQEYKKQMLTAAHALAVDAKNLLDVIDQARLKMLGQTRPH

[12] = test system: Fibrinogen (Alexa647-labelled); assay: fibrinogen binders on compound microarrays, profiling panel, artefact control for SMM control-protein annotation, biochemical, small-molecule microarray, 635/667 nm fluorescence (AID 1131); details: fibrinogen-A647 binding fluorescence, higher = more signal;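 further: z-score merges 667 nm fluorescence with per-spot signal-to-noise over triplicate slides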
[13] = molecular target: Follistatin (Homo sapiens) (UniProt P19883); assay: follistatin binders on small-molecule microarrays, primary screen, biochemical, small-molecule microarray, 635/667 nm fluorescence (AID 1132); details: FST binding, 635 nm fluorescence, higher = more signal
Sequence of Follistatin (Homo sapiens) (P19883 whole entry, looked up): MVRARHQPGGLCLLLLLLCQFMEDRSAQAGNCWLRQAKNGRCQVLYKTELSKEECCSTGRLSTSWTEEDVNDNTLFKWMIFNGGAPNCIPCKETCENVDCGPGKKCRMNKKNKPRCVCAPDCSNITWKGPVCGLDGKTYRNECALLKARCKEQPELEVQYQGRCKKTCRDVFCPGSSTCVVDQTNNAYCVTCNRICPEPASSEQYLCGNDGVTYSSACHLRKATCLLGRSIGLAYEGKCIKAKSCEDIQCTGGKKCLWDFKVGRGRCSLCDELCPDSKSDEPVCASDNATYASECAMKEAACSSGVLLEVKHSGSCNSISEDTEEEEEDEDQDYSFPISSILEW

[14] = molecular target: Fibroblast growth factor 2 (Homo sapiens) (UniProt P09038); assay: FGF2 binders on small-molecule microarrays, primary screen, biochemical, small-molecule microarray, 635/667 nm fluorescence (AID 1133); details: small-molecule microarray binding, FGF2, fluorescence 635/667; higher = more signal
Sequence of Fibroblast growth factor 2 (Homo sapiens) (P09038 whole entry, looked up): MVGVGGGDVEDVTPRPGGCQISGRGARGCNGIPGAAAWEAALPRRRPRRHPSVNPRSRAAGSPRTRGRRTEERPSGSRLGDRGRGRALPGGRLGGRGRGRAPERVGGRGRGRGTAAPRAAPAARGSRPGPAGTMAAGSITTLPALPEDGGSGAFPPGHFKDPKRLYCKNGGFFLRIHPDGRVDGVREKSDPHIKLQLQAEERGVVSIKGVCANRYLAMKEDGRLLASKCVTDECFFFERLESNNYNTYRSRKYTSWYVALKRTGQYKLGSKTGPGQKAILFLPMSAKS

[15] = mitochondrial membrane potential change in A549 cells, profiling panel, cell-based, JC-1 fluorescence, basal, 24 h, 100 nL (AID 1138); details: higher = more signal;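 further: A549 lung adenocarcinoma cells under basal conditions with no added stimulus; test concentration not given here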
Lefty1 = Lefty1 binders on small-molecule microarrays, primary screen, biochemical, small-molecule microarray, 635/667 nm fluorescence (AID 1139); details: small-molecule microarray binding, fluorescence 635/667; higher = more signal
[16] = test system: wheat germ agglutinin (Triticum aestivum), Alexa647-labelled; assay: wheat germ agglutinin binders on compound microarrays, profiling panel, artefact control for SMM control-protein annotation, biochemical, small-molecule microarray, 635/667 nm fluorescence (AID 1140); details: WGA-A647 binding, 635 nm fluorescence, higher = more signal;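 further: score merges 667 nm feature emission with signal to noise over triplicate slides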
[17] = molecular target: Luciferin 4-monooxygenase (Photinus pyralis) (UniProt P08659); assay: firefly luciferase enzyme inhibitors, primary screen, biochemical, luminescence, purified enzyme, 2006 set (AID 1141); details: SteadyGlo luminescence, 30 min, higher = more signal, called active from +8 up or from −8 down;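 further: cell-free assay with purified firefly luciferase at 100 ng per well in PBS; test concentration not given here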
Sequence of Luciferin 4-monooxygenase (Photinus pyralis) (P08659 whole entry, looked up): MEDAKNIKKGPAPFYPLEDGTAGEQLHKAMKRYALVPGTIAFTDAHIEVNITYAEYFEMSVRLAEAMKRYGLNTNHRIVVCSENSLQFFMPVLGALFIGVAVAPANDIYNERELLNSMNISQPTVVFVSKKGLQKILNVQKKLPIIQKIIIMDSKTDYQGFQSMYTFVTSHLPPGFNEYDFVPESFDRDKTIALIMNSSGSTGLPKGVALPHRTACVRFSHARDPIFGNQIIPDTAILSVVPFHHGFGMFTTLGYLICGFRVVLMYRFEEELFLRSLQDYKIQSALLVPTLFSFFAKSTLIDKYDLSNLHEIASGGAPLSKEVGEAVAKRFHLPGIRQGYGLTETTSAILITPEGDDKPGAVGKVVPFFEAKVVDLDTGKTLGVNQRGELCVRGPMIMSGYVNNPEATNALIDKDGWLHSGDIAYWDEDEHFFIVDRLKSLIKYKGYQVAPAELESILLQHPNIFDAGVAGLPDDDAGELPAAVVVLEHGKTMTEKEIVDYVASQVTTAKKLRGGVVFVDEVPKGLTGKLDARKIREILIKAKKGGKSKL

Compound | composite z-score (Albumin (Bos taurus)) | composite Z-score [1] | composite z-score [2] | composite z-score [3] | composite z-score [4] | composite z-score [5] | composite z-score [6] | composite z-score (Sam68 (KHDRBS1)) | composite z-score [7] | composite z-score [8] | composite z-score [9] | composite z-score [10] | composite z-score [11] | composite z-score [12] | composite z-score [13] | composite z-score [14] | z-score [15] | composite z-score (Lefty1) | composite z-score [16] | z-score [17]
COC(=O)[C@@]1(Cc2ccccc2)[C@H]2c3cc(C(=O)N(C)C)n(CCF)c3C[C@H]2CN1C(=O)c1ccccc1 | 1.11 | 0.507 (inactive) | 0.62 | 0.334 | 0.531 | 3.26 | 1.08 | 0.302 | -0.927 | 0.517 | 2.32 | 0.728 | 0.326 | 0.339 | 0.0139 | -0.551 | 0.551 | -0.773 | 0.969 | 1.02 (inactive)
C=CCNC(=O)[C@H]1[C@@H]2C(=O)O[C@@H](c3ccccc3)[C@@H](c3ccccc3)N2[C@@H](c2ccc(OCCO)cc2)[C@]12C(=O)Nc1ccc(C#Cc3ccc(OC)cc3)cc12 | 0.404 | 0.637 (inactive) | 0.146 | 0.0805 | 0.386 | 2.34 | 0.315 | 1.3 | 0.581 | 1.18 | 1.38 | 1.23 | 0.905 | 0.965 | 1.37 | 0.977 | -1.7 | 0.811 | 1.14 | 0.152 (inactive)
COc1ccc([Si](C)(C)[C@H]2[C@H](CCO)O[C@@]3(C(=O)N(Cc4ccccc4)c4ccc(NC(=O)[C@H](C)O)cc43)[C@@H]2C)cc1 | 0.639 | 0.393 (inactive) | 0.372 | -0.0274 | 0.48 | 2.28 | -0.298 | 0.463 | 0.0883 | 0.473 | 0.779 | 1.16 | 0.361 | 0.967 | 0.578 | -0.145 | -0.924 | 0.575 | 0.75 | -0.355 (inactive)
CC(C)(C)OC(=O)CC[C@]1(C(N)=O)N=C(c2ccc(OCCCO)cc2)O[C@H]1c1ccccc1N=[N+]=[N-] | 0.426 | 0.59 (inactive) | 0.156 | -0.084 | 0.791 | 1.61 | 0.242 | 0.522 | -0.416 | 0.741 | 2.8 | 0.977 | 0.178 | 0.746 | 1.2 | 0.38 | -0.12 | -0.512 | 1.1 | -8.33 (active)
CCCCC(=C=CC[C@H](O)c1ccccc1OCCO)CCO | 0.0552 | 0.849 (inactive) | -0.16 | -0.164 | 0.524 | 1.91 | 0.0655 | 0.597 | -0.336 | -0.14 | 2.08 | 0.118 | 0.0679 | -0.472 | 0.689 | 0.749 | -0.378 | 0.342 | -0.298 | 0.207 (inactive)
COCCCNC(=O)[C@@]1(CCC(=O)OC(C)(C)C)N=C(c2ccc(OCCCO)cc2)O[C@H]1c1ccccc1 | 0.838 | 0.0999 (inactive) | 0.141 | -0.0237 | 0.696 | 2.94 | 0.584 | 0.748 | -0.864 | 0.525 | 2.41 | 1.22 | 0.0039 | 0.986 | 1.36 | 0.295 | 1.42 | -0.568 | 0.597 | -0.173 (inactive)
COCCOC(=O)N1C(=O)[C@@]2(c3cc(C#CC4=CCCCC4)ccc31)[C@H](c1ccc(O)cc1)N1[C@H](c3ccccc3)[C@H](c3ccccc3)OC(=O)[C@H]1[C@@H]2C(=O)N1CCc2cc(OC)c(OC)cc2C1 | 0.699 | -0.007 (inactive) | -0.0014 | -0.0454 | 0.468 | 2.29 | 0.743 | 1.28 | -0.329 | 0.753 | 1.38 | 1.19 | 0.567 | 0.789 | 0.427 | 0.423 | 0.273 | 0.0605 | 0.726 | 0.0369 (inactive)
C=C[C@H](C)[C@@H](OC(=O)Nc1ccc(SC)cc1)c1ccc(OCCO)cc1 | 0.312 | 0.794 (inactive) | 0.137 | -0.0008 | 0.397 | 1.59 | 0.471 | 0.157 | 0.28 | 0.272 | 2.21 | 1.14 | 0.461 | -1.15 | 0.629 | 0.2 | -1.8 | 0.265 | 0.827 | -7.41 (inactive)
CCOC(=O)C[C@H]1[C@H](OC(=O)c2ccccc2-c2ccccc2)[C@@H](NC(=O)CC(C)C)c2cc(OCCCO)ccc2N1C(=O)c1ccccc1 | 0.079 | 0.305 (inactive) | -0.0406 | -0.0698 | 0.742 | 0.429 | -0.161 | 0.207 | 0.389 | 0.125 | -0.229 | 0.0447 | -0.0647 | 0.24 | 1.01 | 0.583 | -0.154 | 1.01 | -0.0988 | 0.914 (inactive)
CN1C(=O)C2C=CC(C(O)c3ccc([N+](=O)[O-])cc3)N(Nc3ccccc3)C2C1=O (stereo not given) | 1.06 | -1.05 (inactive) | 0.315 | -0.0305 | 0.652 | 1.94 | 0.701 | 1.31 | 0.196 | 1.15 | 0.358 | 1.23 | 0.36 | 0.999 | 1.26 | 0.531 | -0.387 | 0.0022 | 1.04 | -0.53 (inactive)
CCOC(=O)C=C1C[C@@H](c2cccc([N+](=O)[O-])c2)O[C@@H](c2cccc([N+](=O)[O-])c2)O1 | 0.817 | 0.636 (inactive) | 0.13 | -0.125 | 0.425 | 2.07 | 0.863 | 1.32 | 0.338 | 1.1 | 1.1 | 1.11 | 0.867 | 0.871 | 0.669 | 0.715 | 3.03 | 0.279 | 0.697 | 1.31 (inactive)
